The values below come from PubChem BioAssay (EPA / NIEHS).

Active and inactive are the calls of the source. The calls were made as follows: active = hit-call score of the fitted dose curve at least 0.9, where 1 is the maximum; inactive = score below 0.9.

Broadly, the AC50 is the midpoint of the concentration-response curve, whichever way the signal moves.

A short description of this test: ATG_PXRE_CIS: Attagene CIS-FACTORIAL HepG2 Assay for human Pregnane X Receptor Element (PXRE) (AID 2282957). To be noted: HepG2 Attagene CIS-FACTORIAL PXRE reporter, mRNA; actives raise or lower the signal. On the procedure: ATG_CIS is a cell-based, multiplexed-readout assay that uses HepG2, a human liver cell line, with measurements taken at 24 hours after chemical dosing in a 24-well plate.ATG_PXRE_CIS is one of 52 assay component(s) measured or calculated from the ATG_CIS assay. It is designed to make measurements of mRNA induction, a form of inducible reporter, as detected with fluorescence intensity signals by Reverse transcription polymerase chain reaction (RT-PCR) and Capillary electrophoresis technology.Data from the assay component ATG_PXRE_CIS was analyzed into 1 assay endpoint. This assay endpoint, ATG_PXRE_CIS, was analyzed with bidirectional fitting relative to DMSO as the negative control and baseline of activity. Using a type of inducible reporter, measures of mRNA for gain or loss-of-signal activity can be used to understand the reporter gene at the transcription factor-level as they relate to the gene NR1I2. Furthermore, this assay endpoint can be referred to as a primary readout, because this assay has produced multiple assay endpoints where this one serves a reporter gene function. To generalize the intended target to other relatable targets, this assay endpoint is annotated to the nuclear receptor intended target family, where the subfamily is non-steroidal.
Human liver HepG2 cells are transiently transfected with multiple reporter transcription units (MRTUs) in 6-well plates using FuGene 6 reagent (Roche; 3 ml FuGene/1 mg DNA). The MRTU constructs are regulated by a cis-regulating element (promoter). […] A major difference between the CIS and TRANS system is that in CIS activities of endogenous TFs are measured, whereas the TRANS assay evaluates changes in activities of exogenous, chimeric NR-Gal4 proteins. […] At the end of 24 hour incubation, total RNA was isolated using TriZol reagent (Invitrogen). The isolated RNA is then reverse-transcribed using oligo(dT) primer and Mo-MLV reverse transcriptase (Invitrogen) with DNAse I (Ambion) treatment for 30 min. The one-tenth of the produced cDNA was amplified by PCR using Taq DNA polymerase (Invitrogen) and two reporter sequence-specific primers. The PCR products were fluorescently labeled by primer extension with 6-arboxyfluorescein (6-FAM) 5'-labeled reporter sequence-specific primer (2 min at 95 C, 20 s at 68 C and 10 min at 72 C) and these products were digested with 5U of HpaI (New England Biolabs) for 2h at 37 C. The fragments were purified using Qiaquick PCR columns (Qiagen), analyzed on an ABI 3130xL genetic analyzer (Applied Biosystems) with peak positions identified by using a set of X-rhodamine (ROX)-labeled MapMarker1000 molecular weight standards (BioVentures). The raw capillary electrophoresis data was processed using Attagraph software (Attagene).
`CCOC(=O)Cc1cccc2ccccc12`: the half-maximal activity concentration (AC50) was 71.7 µM (active).

Turning to `Cc1cccc(N(C)C(=S)Oc2ccc3ccccc3c2)c1`, the concentration at half-maximal activity (AC50) is 0.61 µM (active).

As for `O=C(c1ccccc1)c1ccc(O)c(O)c1O`, the AC50 was 26.9 µM (active).

`O=C(Nc1cccc(C(F)(F)F)c1)c1cc(Br)cc(Br)c1O`: the molecule was called inactive.

On to `COC(=O)c1ccc2cc(C(=O)OC)ccc2c1`, for which the result was inactive.

Regarding `C=C(C)C(=O)OCC(C)C`, the molecule was classed as inactive.

In the case of `Cc1ccc(N/N=c2\c(=O)cc/c(=N/Nc3ccc(S(=O)(=O)O)cc3)c2=O)c(C)c1`, the concentration at half-maximal activity (AC50) is 42.6 µM (active).

For the molecule `CCC(C)(C)C1CCCCC1OC(C)=O` (stereo not given), the half-maximal activity concentration (AC50) is 27.2 µM (active).

For the molecule `CCC(Cc1ccccc1)(C(=O)c1ccc(N2CCOCC2)cc1)N(C)C` (stereo not given), the AC50 is 1.7 µM (active).

As to `CCOC(F)(F)C(F)(F)C(F)(F)C(F)(F)F`, the molecule was classed as inactive.

With `CCC(CC)C(=O)O`, the molecule was called inactive.

For the molecule `CCCCOCCOC(=O)COc1nc(Cl)c(Cl)cc1Cl`, the result was inactive.

Regarding `NC(=O)OCC(COC(N)=O)c1ccccc1`, the result was inactive.

As to `O=C(O)CCCC[C@@H]1SC[C@@H]2NC(=O)N[C@@H]21`, the molecule was classed as inactive.

In the case of `C=CC(=O)OCCC(=O)O`, the outcome was inactive.

As to `CC(C)(C)c1ccc(-c2ccc(C(C)(C)C)cc2)cc1`, the molecule was classed as inactive.

In the case of `C[Si](C)(CCCN)O[Si](C)(C)CCCN`, the result was inactive.

Take `CCCCCCCC[N+](C)(CCCCCCCC)CCCCCCCC`: the call was inactive.

As to `O=S(=O)(O)CC(O)CCl` (stereo not given), the molecule was classed as inactive.

As for `CC(=O)Oc1ccc(C)cc1`, the molecule was called inactive.

In the case of `Nc1cccc(C(F)(F)F)c1`, the result was inactive.

Regarding `CCCCCCCCCCc1ccccc1`, the result was inactive.

In the case of `CC1=NC(C)OC1C` (stereo not given), the AC50 was 7.08 µM (active).

`O=C1c2cccc(O)c2C(=O)c2c(O)cc(CO)cc21`: the concentration at half-maximal activity (AC50) is 8.72 µM (active).

Regarding `FC(F)=C(F)OC(F)(F)C(F)(F)C(F)(F)F`, the molecule was classed as inactive.

As to `O=[N+]([O-])c1ccc(CO)cc1`, the half-maximal activity concentration (AC50) is 5.54 µM (active).

For the molecule `CC[C@H]1OC(=O)[C@H](C)[C@@H](O[C@H]2C[C@@](C)(OC)[C@@H](O)[C@H](C)O2)[C@H](C)[C@@H](O[C@@H]2O[C@H](C)C[C@H](N(C)C)[C@H]2O)[C@](C)(O)C[C@@H](C)C(=NOCOCCOC)[C@H](C)[C@@H](O)[C@]1(C)O`, the result was inactive.

For the molecule `Cc1ccccc1C`, the AC50 is 36.5 µM (active).

For the molecule `COC(=O)c1c(C)cc(O)c(C)c1O`, the call was inactive.

Take `C=CCOCC(O)CCl` (stereo not given): the AC50 is 35.5 µM (active).

On to `O=C1CCCCCCCCCCCCCCCO1`, for which the result was inactive.

In the case of `C=COCCCC`, the molecule was classed as inactive.

In the case of `Cc1ccc(OC(=O)CC(C)C)cc1`, the outcome was inactive.

Consider `Cc1ccc(C(C)(C)C)cc1`, for which the outcome was inactive.

`CCCCCc1ccc(Cl)cc1`: the molecule was classed as inactive.

Turning to `CN(C)CCCN(C)C`, the result was inactive.

`C=CC(=O)OCCOC1C2CCC1C1CC=CC12` (stereo not given): the call was inactive.

Regarding `O=C1C=CC(=O)O1`, the outcome was inactive.

Turning to `Nc1nc2ccccc2[nH]1`, the call was inactive.

With `OC1CCCC1`, the AC50 is 48.8 µM (active).
